Screening data from PubChem BioAssay.
Most compounds without a hit are left out; they make up all but 1.5% or so of the library.
BRCT PPI green = BRCA1 BRCT-phosphoprotein interaction inhibition; AID 875; hit rate 0.05% among 75,000; Potency, µM (top dose mostly 76.9 µM), for the others: at the highest dose activity change, negative = inhibition, usual class: inhibitors; BRCA1 BRCT-phosphopeptide binding, green fluorescence polarization;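 also: potency is read from the fitted curve at half-maximal effect; plate controls were peptide without protein for full effect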
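Compounds were incubated for 12 min at room temperature with a complex of 100 nM fluorescein-tagged pBACH1 decapeptide and 250 nM His-tagged BRCT protein. Buffer was phosphate pH 7.3 with EDTA, DTT and Tween 20. Disruption of binding lowers the polarization signal.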
BRCT PPI red = BRCT-phosphoprotein interaction inhibition (red fluorophore); BRCT-phosphopeptide binding, red fluorescence polarization; Potency, µM (series often up to 76.9 µM), for inactives: at the top dose activity change, negative = inhibition, hits mostly inhibitors; hit rate 0.03% among 75,000; also: % is scaled to controls: 0 for no effect and ±100 for the full control effect
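Fluorescence polarization: 100 nM His-tagged BRCA1 BRCT with 100 nM TAMRA-labelled phospho-BACH1 decapeptide, phosphate buffer pH 7.3 with 150 mM NaCl, DTT, 0.01% Tween 20; 12 min RT. Binding inhibition seen as FP decrease.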
USP2a inh = inhibitors of human ubiquitin-specific protease USP2a | hit rate 0.1% among 60,000 | O75604 | USP2a enzymatic assay, qHTS inhibition | Potency, µM (series often up to 38.3 µM), inactives show at the top dose activity change, negative = inhibition, most hits filed as inhibitors; also: potency is read from the fitted curve at half-maximal effect; nearly all actives have a fitted effect of over 60% in size
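USP2 core (20 nM final) was preincubated with compound for 30 min at RT in 20 mM Tris-HCl pH 8.0, 2 mM CaCl2, 2 mM beta-mercaptoethanol; Ub-PLA2 (20 nM) plus NBD C6-HPC (20 uM) then added, fluorescence read after 2.5 h.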
ALOX15 inhib = blocks human 15-lipoxygenase activity; P16050; purified 15hLO-1, xylenol orange hydroperoxide absorbance; Potency, µM (series often up to 57.1 µM), for inactives: at the highest dose activity change, negative = inhibition, actives largely listed as inhibitors; hit rate 1.4% among 74,000; AID 887; also: potency is read from the fitted curve at half-maximal effect; % is scaled to controls: 0 for no effect and ±100 for the full control effect; nearly all actives have a fitted effect of over 55% in size
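40 nM 15hLO-1 + cpd, 15 min RT; start w/ 50 uM AA (final), 6 min RT; stop/detect w/ 200 uM XO + 300 uM Fe(II) in 50 mM H2SO4, 30 min; A573/A405. Buffer 25 mM Hepes pH 7.5, 0.01% Triton X-100. No-enzyme wells as negative control.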
Casp1 inh = caspase-1 (human) inhibition, allosteric or competitive; AID 900; hit rate 0.03% among 75,000; Caspase-1 enzyme, Ac-WEHD-AFC fluorogenic rate; Potency, µM (series often up to 57.5 µM), without a hit: at the top dose activity change, negative = inhibition, actives largely listed as inhibitors;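 also: potency is read from the fitted curve at half-maximal effect; plate controls were vehicle for no effect and no substrate for full effect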
Caspase-7 inhib = allosteric or competitive inhibitors of human caspase-7 | recombinant caspase-7, Ac-DEVD-AFC fluorescence rate | Potency, µM (titrated, usually from 57.5 µM), inactives show top-dose activity change, negative = inhibition, most hits filed as inhibitors | hit rate 0.02% among 75,000 | P55210; active = well fitted inhibition curve with a large enough effect in the main read-out, with a control signal flat, not every such curve was filed as active; inconclusive = small, poorly fitted or top-dose-only effect, or a change in a side signal; also: potency is read from the fitted curve at half-maximal effect; % of control where 0% means no effect
Target sequence (P55210 24-198 limits assumed): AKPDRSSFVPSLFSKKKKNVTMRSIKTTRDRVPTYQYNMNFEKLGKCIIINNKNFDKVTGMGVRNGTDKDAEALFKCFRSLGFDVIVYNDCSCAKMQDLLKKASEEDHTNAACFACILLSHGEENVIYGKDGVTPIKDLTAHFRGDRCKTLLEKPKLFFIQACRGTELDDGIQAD
Target sequence (P55210 207-303 limits assumed): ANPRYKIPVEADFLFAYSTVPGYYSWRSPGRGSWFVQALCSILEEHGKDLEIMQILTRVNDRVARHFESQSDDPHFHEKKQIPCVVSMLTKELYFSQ
* = called active by the depositor; ? = inconclusive; . = not tested or not shown; ! = not active in a repeat; [ ] = dose if it differs, or a comment. Unless noted, calls follow the shape of the dose curve; as a rule, active = well fitted curve in the direction sought with a large enough effect; inconclusive = small, poorly fitted or top-dose-only effect, or another doubt; inactive = no such curve, though single readings can be large; an effect the other way counts as inactive or inconclusive.

SMILES	BRCT PPI green	BRCT PPI red	USP2a inh	ALOX15 inhib	Casp1 inh	Caspase-7 inhib
COC(=O)NC(/C(C(=O)OC)=C(\C)NCc1ccccc1)c1ccc2ccccc2c1 (configuration not stated)	0%[15.4 µM]	-3%[15.4 µM]	.	?	-5%[11.5 µM]	-6%[11.5 µM]
O=c1c2ccccc2sn1-c1ccc(S(=O)(=O)N2CCCCC2)cc1	-1%	1%	8%	?	-1%	-2%
N[C@H](C(=O)O)[C@H](O)C(=O)O	-3%	-1%	-1%	-13%[25.6 µM]	5%	2%
Cc1ccc2oc(-c3ccccc3)cc(=O)c2c1	-2%	-4%	.	7%[25.6 µM]	-1%	1%
O=[N+]([O-])c1ccc(S(=O)(=O)Cc2ccccc2)c2nonc12	2%[15.4 µM]	-2%[15.4 µM]	.	?	-1%[11.5 µM]	-6%[11.5 µM]
CC(=O)OCC1OC(C#CC2=CCCCC2)C=CC1OC(C)=O (configuration not stated)	-1%[15.4 µM]	1%[15.4 µM]	.	-2%[11.4 µM]	-2%[11.5 µM]	-1%[11.5 µM]
COc1ccc(-n2c(=O)c(-c3ccc(Cl)cc3)nc3cnc(N4CCOCC4)nc32)cc1	0%	-1%	92%	-7%	.	?
COc1cc(OC)cc(C(=O)NCCN2CCOCC2)c1	-1%	1%	.	10µM*	1%	2%
COc1cc(C2C(C#N)=C(N)Oc3c2oc(CO)cc3=O)ccc1OC(C)C (configuration not stated)	1%	-4%	-7%	20µM*	-1%	0%
C[C@H](c1ccccc1)N1C(=O)[C@H]2[C@@H]3[C@H](O)[C@H](O)CC(=O)[C@H]3CC[C@H]2C1=O	0%[15.4 µM]	1%[15.4 µM]	.	7%[11.4 µM]	-2%[11.5 µM]	1%[11.5 µM]
CCc1ccc(N2CSC3=C(C#N)C(c4cccs4)CC(=O)N3C2)cc1 (configuration not stated)	5%	0%	23%	?	-8%	-16%
COc1ccccc1-c1cncnc1Nc1ccccc1	-1%	-2%	26%	25µM*	-3%	-4%
COc1ccc(O)c(-c2[nH]ncc2C(=O)c2ccccc2)c1	-6%	-2%	2%	-3%	-5%	-4%
COc1ccc(S(=O)(=O)c2c(N)n(Cc3ccco3)c3nc4ccccc4nc23)cc1	4%	2%	6%	20µM*	.	?
COc1ccccc1C(=O)n1nc(-c2ccc(Cl)cc2)nc1N	-7%	0%	9%	13µM*	-1%	-2%
CCN1C(=O)[C@H]2[C@H]3[C@H](O)[C@H](O)C/C(=N/O[C@@H](C)c4cn([C@H](CO)Cc5ccccc5)nn4)[C@@H]3CC[C@@H]2C1=O	-2%[15.4 µM]	0%[15.4 µM]	.	0%[11.4 µM]	-3%[11.5 µM]	2%[11.5 µM]
CCOC(=O)c1ccc(N2CSC3=C(C#N)C(c4cccs4)CC(=O)N3C2)cc1 (configuration not stated)	0%	0%	.	13µM*	-3%	-3%
O=c1cc(-c2ccc(O)c(O)c2)oc2ccccc12	-2%[3.08 µM]	2%	-6%	1.6µM*	-1%	-8%
Cc1ccc(-n2sc3ccccc3c2=O)cc1S(=O)(=O)N1CCCCC1	3%	0%	26%	0.5µM*	-1%	-14%
O=C1OC2(c3cc(Br)c(O)c(Br)c3Oc3c2cc(Br)c(O)c3Br)c2c(Cl)c(Cl)c(Cl)c(Cl)c21	?	2.5µM*	.	-25%	?	-14%
CO/N=C(\C)CCN1CCCc2nc(C)c(C)cc21	0%[15.4 µM]	-2%[15.4 µM]	.	-11%[11.4 µM]	-11%[11.5 µM]	-14%[11.5 µM]
COc1ccc(S(=O)(=O)N(C(C)=O)c2ccc3oc(=O)sc3c2)cc1	-1%	-1%	22%	5µM*	-3%	-1%
CC(CN1c2ccccc2Sc2ccccc21)N(C)C (configuration not stated)	0%[3.08 µM]	1%	4%	-19%	-1%	2%
CCCCCCCC[N+](CCCCCCCC)(CCCCCCCC)CCCCCCCC	8%	-4%	.	20µM*	-15%	-11%
N#C/C(=C(/N)Sc1ccc(N)cc1)c1ccccc1C(F)(F)F	3%	1%	.	?	1%	-6%
O=C(CSc1nc2nc(-c3cccs3)cc(C(F)(F)F)c2c(=O)[nH]1)NCc1ccco1	0%	-2%	2µM*	-9%	?	?
COC(=O)c1ccc2c(c1)N(Cc1nc(-c3cccc(Cl)c3)oc1C)C(=O)C1CCCN21 (configuration not stated)	2%	1%	44%	13µM*	-1%	-2%
